# From PubChem BioAssay
# Assay: basal MM1S mitochondrial membrane potential changes, profiling panel, cell-based, JC-1 fluorescence, 24 h, 100 nL compound (AID 1170); note: test concentration not given here
# Details: higher = more signal
row,SMILES,z-score
1,COC(=O)CC=C[C@@H](C)[C@@H](C=NOC[C@@H](C)[C@H](OCc1ccccc1)C(C)C)NS(=O)(=O)c1ccc(C)cc1,-0.00529
2,COc1cccc([C@H]2Oc3ccc(OC)cc3C(=NO[C@@H](C)c3cc(-c4c(C)cc(C)cc4C)no3)[C@@H]2O)c1,0.463
3,CCN1C(=O)[C@H]2[C@H]3[C@H](O)[C@H](O)CC(=NNC(=O)OCc4ccccc4)[C@H]3CC[C@H]2C1=O,0.409
4,CC(=O)OC[C@H]1O[C@H](CCON=C(C)CCN2CCCc3nc(C)c(C)cc32)C=C[C@@H]1OC(C)=O,-0.033
5,CCOC(=O)[C@H](Cc1ccccc1)NC(=O)CCC1CC(OC(=O)NCc2cccc3ccccc23)CC2(CCCC(COC(=O)NCCOc3ccccc3)O2)O1 (stereo partly specified),-0.883
6,CC(CCN1CCCc2nc(C)c(C)cc21)=NOC[C@@H](O)COCc1ccco1,-0.0723
7,CC(CCC(=O)OC[C@H]1O[C@H](C#Cc2ccccc2)C=C[C@@H]1Oc1ccc(C)cc1)=NO[C@H](C)c1cn([C@@H]2COC[C@H]2O)nn1,-1.1
8,C[C@H]1C=CCC(=O)OC[C@H](C)C(=O)N2CCC[C@H]2C(=O)OC1,-0.828
9,CC(=O)OC[C@H]1O[C@@H](ON=C2[C@H]3CCn4c(=O)n(-c5ccccc5)c(=O)n4[C@H]3[C@H](O)[C@@H]3O[C@H]23)[C@H](OC(C)=O)[C@@H](OC(C)=O)[C@@H]1OC(C)=O,-0.64
10,C[C@@H](c1ccccc1)N1C(=O)[C@H]2[C@H]3[C@H](O)[C@H](O)CC(=NNC(=O)OCc4ccccc4)[C@@H]3CC[C@H]2C1=O,-0.998
11,CCOC(=O)CCN1C(=O)[C@H]2[C@H]3[C@H](O)[C@H](O)CC(=NNC(=O)OCC)[C@H]3CC[C@H]2C1=O,0.0724
12,O=C1[C@H]2[C@H]3[C@H](O)[C@H](O)CC(=NOC[C@@H](O)COCc4ccco4)[C@@H]3CC[C@H]2C(=O)N1C1CCCCC1,-0.891
13,CC(=O)OC[C@H]1O[C@H](CCON=C(C)C)C=C[C@@H]1OC(C)=O,-0.57
14,COC(=O)[C@@H]1CC[C@H](C)[C@@H](c2ccc(C)cc2)N1C(=O)c1ccc(C=NOC[C@H]2O[C@H](c3ccccc3)C=C[C@@H]2Oc2ccc(OC)cc2)cc1,0.0359
15,C=C(C)C(=O)OC[C@H]1CN2[C@@H](CC[C@@H](C)[C@@H]2c2ccc(Br)cc2)C(=O)O1,-0.197
16,CCOC(=O)[C@H](Cc1ccccc1)NC(=O)CCC1CC(OC(=O)NCc2cccc3ccccc23)CC2(CCCC(COC(=O)NCCc3ccccc3OC)O2)O1 (stereo partly specified),-0.193
17,CCOC(=O)[C@H](CC(C)C)NC(=O)CCC1CC(OC(=O)NCc2ccc3c(c2)OCO3)CC2(CCCC(COC(=O)NCCC(C)C)O2)O1 (stereo partly specified),-0.155
18,CC(C)CON=C1C[C@@H](O)[C@@H](O)[C@@H]2[C@@H]3C(=O)N(C(C)(C)C)C(=O)[C@@H]3CC[C@@H]12,0.342

row,SMILES,z-score
1,COc1ccc(O[C@H]2C=C[C@@H](c3ccccc3)O[C@@H]2COC(=O)CCC(C)=NOC[C@@H](O)COCc2ccco2)cc1,-1.12
2,CC(C)(C)N1C(=O)[C@H]2[C@H]3[C@H](O)[C@H](O)CC(=NOC[C@@H](O)COCc4ccco4)[C@@H]3CC[C@H]2C1=O,0.325
3,CC(CCN1CCCCc2nc(C)c(C)cc21)=NO[C@@H](C)c1cc(-c2c(C)cc(C)cc2C)no1,-1.74
4,COC(=O)[C@H](C)NC(=O)CC=C[C@@H](C)[C@@H]1C=C[C@H](O)[C@@H](CO)O1,-0.463
5,CCN1C(=O)[C@H]2[C@H]3[C@H](O)[C@H](O)CC(=NOC[C@@H](O)COCc4ccco4)[C@H]3CC[C@H]2C1=O,0.905
6,O=C1[C@H]2[C@H]3[C@H](O)[C@H](O)CC(=NOC[C@@H](O)COCc4ccco4)[C@@H]3CC[C@H]2C(=O)N1Cc1ccc2c(c1)OCO2,-1.18
7,Cc1ccc(S(=O)(=O)N[C@@H]2COC(=O)CC=C[C@@H](C)[C@H](NS(=O)(=O)c3ccc(C)cc3)COC(=O)[C@H](C)NC(=O)CC=C[C@H]2C)cc1,1.03
8,COC(=O)CC=C1c2ccccc2[C@H](OC)[C@H]1C,-0.707
9,CCN(CC)CC(O)CN1CCCCc2nc(C)c(C)cc21 (stereo unspecified),-0.989
10,CC(C)CON=C1C[C@@H](O)[C@@H](O)[C@@H]2[C@@H]3C(=O)N(Cc4ccccc4)C(=O)[C@@H]3CC[C@H]12,-0.628
11,COc1ccc(OC[C@H]2CN3[C@@H](CC[C@@H](C)[C@@H]3c3ccc(Br)cc3)C(=O)O2)cc1,0.381
12,O=C1[C@H]2[C@H]3[C@H](O)[C@H](O)CC(=NOCc4ccccc4)[C@H]3CC[C@H]2C(=O)N1C1CCCCC1,-0.847
13,CCOC(=O)CCN1C(=O)[C@H]2[C@H]3[C@H](O)[C@H](O)CC(=NOCC=C(C)CCC=C(C)C)[C@H]3CC[C@H]2C1=O,-1.44
14,CC(=O)OC[C@H]1O[C@H](CC=NOC(C)CN2CCCc3nc(C)c(C)cc32)C=C[C@@H]1OC(C)=O (stereo partly specified),-0.188
15,CCOC(=O)[C@H](CC(C)C)NC(=O)CCC1CC(OC(=O)NCc2ccc3c(c2)OCO3)CC2(CCCC(COC(=O)NCCc3ccccc3OC)O2)O1 (stereo partly specified),-0.501
16,COc1ccc(COC(=O)NN=C2C[C@@H](O)[C@@H](O)[C@@H]3[C@@H]4C(=O)N(Cc5ccc6c(c5)OCO6)C(=O)[C@@H]4CC[C@H]23)cc1,-0.825
17,COc1cccc([C@H](O)Cn2cc(-c3ccc(CON=C(C)C)cc3)nn2)c1,-0.544
18,CO[C@@H]1C=CCC(=O)N[C@@H](C)C(=O)OC[C@@H](NS(=O)(=O)c2ccc(C)cc2)[C@H](C)C=CCC(=O)OC[C@H]1C,0.301
